According to PubChem BioAssay (NCATS):
Records with an inconclusive call do not appear. Active and inactive are the calls of the source.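 How the source made its calls, unless noted: active means compounds whose dose series gives a full or clear partial fitted curve of increased nuclear translocation; inconclusive means weak partial curve or effect only at the top dose; inactive means no dose-dependent translocation response.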

Target: Glucocorticoid receptor (Homo sapiens) (UniProt P04150)
Test: GR-GFP Redistribution (AID 450); further: potency means the concentration at half of the fitted maximal effect
Conditions: U2OS GR-GFP nuclear translocation, laser cytometry, 2 h; series mostly up to 20.6 µM

Sequence of Glucocorticoid receptor (Homo sapiens) (P04150 whole entry, looked up): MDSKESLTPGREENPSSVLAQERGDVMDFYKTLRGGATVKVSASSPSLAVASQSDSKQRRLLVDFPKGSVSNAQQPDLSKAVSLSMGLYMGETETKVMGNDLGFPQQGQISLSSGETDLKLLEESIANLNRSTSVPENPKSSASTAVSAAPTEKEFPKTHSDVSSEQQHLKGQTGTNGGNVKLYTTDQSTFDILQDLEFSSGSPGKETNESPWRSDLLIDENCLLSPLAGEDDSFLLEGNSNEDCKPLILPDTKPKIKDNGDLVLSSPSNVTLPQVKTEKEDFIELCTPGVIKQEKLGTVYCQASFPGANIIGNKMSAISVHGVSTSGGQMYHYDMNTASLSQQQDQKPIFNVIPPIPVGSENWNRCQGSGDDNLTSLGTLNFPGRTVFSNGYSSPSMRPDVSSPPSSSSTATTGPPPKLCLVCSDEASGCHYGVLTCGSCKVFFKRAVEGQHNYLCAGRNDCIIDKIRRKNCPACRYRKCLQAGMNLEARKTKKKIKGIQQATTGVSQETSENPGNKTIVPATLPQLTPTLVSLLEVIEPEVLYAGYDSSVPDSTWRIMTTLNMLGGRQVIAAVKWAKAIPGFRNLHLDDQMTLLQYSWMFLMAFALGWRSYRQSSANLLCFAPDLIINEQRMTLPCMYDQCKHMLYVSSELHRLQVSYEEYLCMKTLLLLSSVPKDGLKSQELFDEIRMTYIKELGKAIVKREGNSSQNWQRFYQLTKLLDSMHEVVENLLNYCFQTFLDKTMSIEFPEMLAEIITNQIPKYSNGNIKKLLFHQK

Potency, inactive:
COc1ccc(OCC(O)Cn2c(Nc3cccc(C)c3)nc3c2c(=O)n(C)c(=O)n3C)cc1 (stereo unspecified) > 20.6 µM
CCCCC(=O)c1c(C)cc(C)[nH]c1=O > 20.6 µM
CSc1ccccc1NC(=O)c1c(Br)cnn1C > 20.6 µM
C=CCOC(=O)C1=C(C)NC(SCC(=O)N(CC)CC)=C(C#N)C1c1ccccc1 (stereo unspecified) > 20.6 µM
Cc1nc(NCCN)c(C#N)c2c1COC(C)(C)C2 > 20.6 µM
O=C(NC1(C(F)(F)F)C(=O)Nc2c1c(=O)[nH]c(=O)n2Cc1ccco1)C1CCCCC1 (stereo unspecified) > 20.6 µM
C=CCn1c(=S)[nH]c2nc3c(cc2c1=O)COC(C)(C)C3 > 20.6 µM
CN1CCc2cc(O)c(O)cc2[C@H](c2ccccc2)C1 > 46 µM
COc1ccc(-c2nn3c(C4CCCCC4)nnc3s2)cc1OC > 20.6 µM
COc1ccc(C(=O)N/C(N)=N/c2nc3ccccc3o2)cc1 > 20.6 µM
CCOC(=O)C1=C(C)N=C2SC(C)C(=O)N2C1c1ccc(C(=O)OC)cc1 (stereo unspecified) > 20.6 µM
O=C(/C=C\c1ccc(O)cc1)c1ccc(O)cc1O > 46 µM
CC1(C)Cc2c(c(-c3ccccc3)[nH]c(=O)c2C#N)CS1 > 20.6 µM
c1ccc(-c2nc(NCC3CCCO3)c3ccccc3n2)nc1 (stereo unspecified) > 20.6 µM
Cn1c2ccccc2c2nn(-c3ccccc3)c(=O)cc21 > 20.6 µM
COC(=O)c1sc(NC(=O)c2oc3ccccc3c2C)nc1C > 20.6 µM
FC(F)(F)c1cc(CO[C@@H]2CCCN[C@H]2c2ccccc2)cc(C(F)(F)F)c1 > 46 µM
Cc1cc(C)c(C#N)c(SCC(=O)N2CCN(Cc3ccccc3)CC2)n1 > 20.6 µM
N#CC1=C(SCC(=O)c2ccc(Cl)cc2)NC2=C(C(=O)CCC2)C1c1ccco1 (stereo unspecified) > 20.6 µM
COc1ccc(NC(=O)CSC2=C(C#N)C(c3ccco3)C3=C(CCCC3=O)N2)c(OC)c1 (stereo unspecified) > 20.6 µM
CCCOc1ccccc1C(=O)NCCCC(=O)O > 20.6 µM
Cc1cc(C)c(-n2c(O)c(C=NCCN3CCOCC3)c(=O)[nH]c2=O)c(C)c1 > 20.6 µM
CCOC(=O)c1c(-c2cccs2)csc1NC(=O)c1ccncc1 > 20.6 µM
Nc1nnc(Cc2ccc(Cl)c(Cl)c2)s1 > 20.6 µM
CCCCCOc1ccc(Cl)cc1CN1CCOCC1 > 20.6 µM

Target: Glucocorticoid receptor (Homo sapiens) (UniProt P04150)
Test: GR-EFC Redistribution (AID 451; calls by dose curve; further: potency means the concentration at half of the fitted maximal effect)
Conditions: CHO-K1 GR-EFC translocation, beta-gal luminescence, 2 h
In short: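 CHO-K1 cells stably expressing nuclear-localized β-gal enzyme acceptor and GR fused C-terminally to the enzyme donor fragment; ligand-driven nuclear translocation restores β-gal by complementation. Compounds titrated up to 46 uM final, 2 h at 37 °C; luminescence read.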

Potency, inactive:
C[C@H](O)[C@@H]1C(=O)N2C(C(=O)O)=C(SCCN=CN)C[C@@H]12 > 20.6 µM
COC(=O)[C@@H](NC(=O)c1cc(-c2ccccc2)nc2ccccc12)c1ccccc1 > 46 µM
CC[C@]1(O)C[C@H]2CN(CCc3c([nH]c4ccccc34)[C@](C(=O)OC)(c3cc4c(cc3OC)N(C)[C@@H]3[C@](O)(C(=O)OC)[C@H](OC(C)=O)[C@]5(CC)C=CCN6CC[C@]43[C@@H]65)C2)C1 > 46 µM
CN1CCc2cc(O)c(O)cc2[C@H](c2ccccc2)C1 > 46 µM
O=C(/C=C\c1ccc(O)cc1)c1ccc(O)cc1O > 46 µM
FC(F)(F)c1cc(CO[C@@H]2CCCN[C@H]2c2ccccc2)cc(C(F)(F)F)c1 > 46 µM

Target: Mitogen-activated protein kinase 10 (Mus musculus) (UniProt Q61831)
Test: JNK3 AlphaScreen Assay (AID 530; active means well fitted curve in either direction with a large enough effect, not every such curve was filed as active;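 further: kinase came from lysate of stimulated human HepG2 cells; signal reports phosphorylation of biotinylated GST-cJun 1-79 at Ser73 with 10 µM ATP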)
Conditions: JNK3 lysate, c-Jun phosphorylation; series mostly up to 57.1 µM
In short: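 Phosphorylation of biotinylated GST-cJun(1-79) at Ser73 is measured by AlphaScreen proximity luminescence. Enzyme is JNK3 in HepG2 lysates activated with interleukin-1beta and tumor necrosis factor alpha; ATP is 10 uM final.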

Potency, inactive:
C[C@H](O)[C@@H]1C(=O)N2C(C(=O)O)=C(SCCN=CN)C[C@@H]12
CC[C@]1(O)C[C@H]2CN(CCc3c([nH]c4ccccc34)[C@](C(=O)OC)(c3cc4c(cc3OC)N(C)[C@@H]3[C@](O)(C(=O)OC)[C@H](OC(C)=O)[C@]5(CC)C=CCN6CC[C@]43[C@@H]65)C2)C1
CN1CCc2cc(O)c(O)cc2[C@H](c2ccccc2)C1
O=C(/C=C\c1ccc(O)cc1)c1ccc(O)cc1O
FC(F)(F)c1cc(CO[C@@H]2CCCN[C@H]2c2ccccc2)cc(C(F)(F)F)c1
COc1cc([C@H]2c3cc4c(cc3[C@@H](O[C@H]3O[C@H]5CO[C@@H](C)O[C@H]5[C@@H](O)[C@@H]3O)[C@@H]3COC(=O)[C@H]23)OCO4)cc(OC)c1O

Target: 3',5'-cyclic-AMP phosphodiesterase 4B (Homo sapiens) (UniProt Q07343)
Test: qHTS Assay for Inhibitors of PDE-IV (AID 607; active means well fitted activation curve with a large enough effect in the main read-out, with a control signal flat, not every such curve was filed as active)
Conditions: HEK293 ACTOne CNG channel cells, membrane potential fluorescence; series mostly up to 22.9 µM
In short: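 ACTOne HEK293 cells carry a modified cAMP-gated CNG channel and express endogenous PDE4; plated 1000 cells/well, compounds up to 22.9 uM final. Membrane-potential dye fluorescence (ex 535/em 590) was read; parental cells received 10 uM forskolin + 100 uM RO 20-1724.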

Sequence of 3',5'-cyclic-AMP phosphodiesterase 4B (Homo sapiens) (Q07343 whole entry, looked up): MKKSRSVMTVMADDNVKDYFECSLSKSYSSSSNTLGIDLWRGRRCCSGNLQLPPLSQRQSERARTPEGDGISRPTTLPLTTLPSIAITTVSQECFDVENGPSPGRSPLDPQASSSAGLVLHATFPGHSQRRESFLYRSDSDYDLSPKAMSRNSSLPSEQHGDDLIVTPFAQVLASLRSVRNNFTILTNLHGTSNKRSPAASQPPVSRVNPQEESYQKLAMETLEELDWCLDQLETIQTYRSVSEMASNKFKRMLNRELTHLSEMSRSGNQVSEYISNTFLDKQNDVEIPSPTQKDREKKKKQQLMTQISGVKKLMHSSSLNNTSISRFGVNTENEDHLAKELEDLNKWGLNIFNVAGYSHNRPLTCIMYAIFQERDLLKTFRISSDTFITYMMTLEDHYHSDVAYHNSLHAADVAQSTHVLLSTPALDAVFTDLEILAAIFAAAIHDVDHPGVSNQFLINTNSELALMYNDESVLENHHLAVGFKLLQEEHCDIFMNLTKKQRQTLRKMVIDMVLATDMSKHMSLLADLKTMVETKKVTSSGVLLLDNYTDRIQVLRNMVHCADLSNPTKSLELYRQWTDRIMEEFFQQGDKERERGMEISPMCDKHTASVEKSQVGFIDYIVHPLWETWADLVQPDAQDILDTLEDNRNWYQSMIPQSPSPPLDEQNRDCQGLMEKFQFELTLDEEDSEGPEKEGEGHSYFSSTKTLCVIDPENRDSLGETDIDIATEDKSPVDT

Potency, inactive:
C[C@H](O)[C@@H]1C(=O)N2C(C(=O)O)=C(SCCN=CN)C[C@@H]12
CC[C@]1(O)C[C@H]2CN(CCc3c([nH]c4ccccc34)[C@](C(=O)OC)(c3cc4c(cc3OC)N(C)[C@@H]3[C@](O)(C(=O)OC)[C@H](OC(C)=O)[C@]5(CC)C=CCN6CC[C@]43[C@@H]65)C2)C1
CN1CCc2cc(O)c(O)cc2[C@H](c2ccccc2)C1
COc1cc([C@H]2c3cc4c(cc3[C@@H](O[C@H]3O[C@H]5CO[C@@H](C)O[C@H]5[C@@H](O)[C@@H]3O)[C@@H]3COC(=O)[C@H]23)OCO4)cc(OC)c1O
